Results on 38 molecules are retold here after the supplement of paper PMC11219838.

Molecules are shown by their SMILES.

In the assay the test system is Caenorhabditis elegans L1 (N2). Description: survival and reproduction score of C. elegans L1 (0: 0-10 living worms, 1: 11-20, 2: 21-50, 3: >50, 4: overgrown) (score 0-4); higher = more worms, less nematicidal, active = 1 or less; extreme values may be limits of the assay. As to conditions: 60 µM; 6 days; temperature: 20 °C. An outline of the steps:
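Each 96-well well received about 20 synchronized N2 L1 worms of C. elegans, E. coli HB101 and liquid NGM, plus compound pinned to 60 µM final (0.6% v/v DMSO). Sealed plates were incubated with shaking at 200 rpm, 20 °C, for 6 days. Survival and reproduction were rated under a dissection microscope as an ordinal score of living worms per well, averaged across biological replicates. The scale spanned 0 (0–10 worms) to 4 (overgrown, starved), and there were two replicates.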
In the case of `O=C(CSc1nnc(-c2ccco2)o1)Nc1cccc2ccccc12`, the “survival and reproduction score” value was 4 (inactive).

With `CCOc1cc(-c2noc(-c3ccncc3)n2)ccc1OC`, the “survival and reproduction score” value is 4 (inactive).

As to `O=C(CSc1nnc(-c2ccccc2Cl)o1)NCc1ccco1`, the “survival and reproduction score” value is 4 (inactive).

For `Fc1ccc(-c2nc(-c3ccc(Br)cc3)no2)cc1`, the “survival and reproduction score” value was 3 (inactive).

For the molecule `c1cncc(-c2noc(COc3cccc4ccccc34)n2)c1`, the “survival and reproduction score” value is 4 (inactive).

Consider `CC(C)c1ccc(OCc2nc(-c3ccccn3)no2)cc1`, for which the “survival and reproduction score” value is 4 (inactive).

As for `CCOc1cc(-c2nc(-c3ccc(C)nc3OC)no2)cc(OCC)c1OCC`, the “survival and reproduction score” value is 4 (inactive).

Regarding `Brc1ccc(OCc2nc(-c3cccnc3)no2)cc1`, the “survival and reproduction score” value was 4 (inactive).

Take `COc1nc(-c2ccccc2)ccc1-c1noc(-c2ccco2)n1`: the “survival and reproduction score” value was 1 (active).

As to `CCn1c(C)cc(C(=O)CSc2nnc(-c3ccccc3)o2)c1C`, the “survival and reproduction score” value was 4 (inactive).

For the molecule `Cc1ccc(OCc2nc(-c3ccccn3)no2)cc1C`, the “survival and reproduction score” value was 4 (inactive).

As to `CCOc1nc(-c2ccc(C)cc2)ccc1-c1noc(-c2cccnc2)n1`, the “survival and reproduction score” value is 4 (inactive).

Consider `CCOc1ccccc1-c1nc(-c2cccc(C)c2)no1`, for which the “survival and reproduction score” value was 4 (inactive).

Turning to `Cc1ccc(-c2noc(COc3ccc(Cl)cc3C)n2)cc1`, the “survival and reproduction score” value is 2 (inactive).

As to `N#Cc1ccc(CSc2nnc(-c3ccccc3)o2)cc1`, the “survival and reproduction score” value was 4 (inactive).

Turning to `CCNC(=O)c1ccccc1-c1nc(-c2ccc(F)cc2)no1`, the “survival and reproduction score” value is 2 (inactive).

Take `FC(F)(F)c1ccc(-c2noc(-c3ccccc3Cl)n2)cc1`: the “survival and reproduction score” value is 4 (inactive).

As to `Brc1ccc(-c2noc(-c3ccc4c(c3)OCO4)n2)cc1`, the “survival and reproduction score” value is 4 (inactive).

For the molecule `CC(C)CCC(=O)Nc1ccccc1-c1nc(-c2ccncc2)no1`, the “survival and reproduction score” value is 4 (inactive).

Take `CCSc1nnc(-c2ccc(Cl)cc2)o1`: the “survival and reproduction score” value was 0 (active).

Regarding `COc1ccc(Cl)cc1-c1noc(COc2ccccc2C)n1`, the “survival and reproduction score” value was 4 (inactive).

As for `CCCc1ccc(-c2nc(-c3ccc(F)cc3)no2)cc1`, the “survival and reproduction score” value was 1.5 (inactive).

Turning to `Cc1nnc(CSc2nnc(-c3ccc(Cl)cc3)o2)o1`, the “survival and reproduction score” value is 4 (inactive).

For the molecule `CCCc1ccc(-c2nc(-c3cccnc3)no2)cc1`, the “survival and reproduction score” value is 0 (active).

On to `Cc1nc(CSc2nnc(-c3ccccc3)o2)cs1`, for which the “survival and reproduction score” value was 4 (inactive).

As for `Cc1ccc(CSc2nnc(-c3ccco3)o2)c(C)c1`, the “survival and reproduction score” value was 0 (active).

Regarding `Clc1ccc(CSc2nnc(-c3ccc(Cl)cc3)o2)cc1`, the “survival and reproduction score” value was 4 (inactive).

Consider `COc1nc(-c2ccccc2)ccc1-c1noc(-c2ccccc2Cl)n1`, for which the “survival and reproduction score” value is 4 (inactive).

For `CCOC(=O)c1c(NC(=O)CSc2nnc(-c3ccc(Cl)cc3)o2)sc(C(C)=O)c1C`, the “survival and reproduction score” value is 4 (inactive).

For the molecule `O=C(CSc1nnc(-c2cccc(Br)c2)o1)N1CCCCC1`, the “survival and reproduction score” value is 4 (inactive).

Take `c1ccc(COc2cccc(-c3nc(-c4cccnc4)no3)c2)cc1`: the “survival and reproduction score” value was 2.5 (inactive).

As to `Cc1ccccc1OCc1nc(-c2ccc(Cl)cc2)no1`, the “survival and reproduction score” value was 4 (inactive).

`COc1ccccc1-c1nnc(SCC(=O)Nc2ccccc2Cl)o1`: the “survival and reproduction score” value is 4 (inactive).

Consider `CCOc1nc(C)ccc1-c1noc(-c2ccccc2F)n1`, for which the “survival and reproduction score” value was 4 (inactive).

In the case of `COc1ccc(-c2noc(COc3ccc(Cl)cc3C)n2)cc1`, the “survival and reproduction score” value is 4 (inactive).

As to `COc1ccc(-c2nnc(SCC(=O)Nc3ccc(Cl)cc3C)o2)cc1`, the “survival and reproduction score” value was 4 (inactive).

For the molecule `Cc1cccc(-c2noc(-c3ccccc3Br)n2)c1`, the “survival and reproduction score” value was 3.5 (inactive).

As for `Cc1cnc(NC(=O)CSc2nnc(-c3cccc(Cl)c3)o2)s1`, the “survival and reproduction score” value was 4 (inactive).
